Assay [1] is described as follows: yeast TOR pathway RPL19A-GFP modulators, primary screen, cell-based, S. cerevisiae, multiplex flow cytometry (AID 1862; in the data active means percent of DMSO control GFP below about 86%;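 further: lower values mimic rapamycin by blocking the RPL19A rise seen in DMSO cells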). The note with it: S. cerevisiae RPL19A-GFP strain, flow cytometry fluorescence, 3 h; at 10 µM; stronger effect = lower value. (A flow cytometer gives signals particle by particle.)
The nature of assay [2]: modulators of MEP2-GFP levels in yeast, primary screen, S. cerevisiae, multiplex flow cytometry (AID 1867;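 active means GFP response, as percent of the DMSO control, above the screen-wide mean plus 3 SD, about 139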;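 further: median GFP channel fluorescence of barcode-gated MEP2-GFP cells measured by flow cytometry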). To be noted: S. cerevisiae MEP2-GFP strain, 3 h, at 10 µM, stronger effect = higher value, 100% means same as DMSO wells.
Assay [3] can be described thus: modulators of CIT2-GFP expression in yeast, primary screen, S. cerevisiae, GFP fusion, multiplex flow cytometry (AID 1870;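 active means percent response above a set limit, the screen-wide mean plus 3 SD, cut at about 130% in these data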;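 further: barcoded CIT2-GFP strain pooled with four other GFP strains with rapamycin as positive control; median GFP fluorescence per well over plate mean of DMSO wells so 100% = DMSO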). To be noted: 3 h, at 10 µM, stronger effect = higher value.
The nature of assay [4]: modulators of LAP4-GFP expression in yeast, primary screen, S. cerevisiae, multiplex flow cytometry (AID 1873). The note with it: 3 h, at 10 µM, stronger effect = higher value.
A short description of assay [5]: modulators of AGP1-GFP expression in yeast TOR pathway, primary screen, cell-based, multiplex flow cytometry, S. cerevisiae (AID 1887;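 active means GFP signal above the screen-wide mean plus 3 SD, that is over about 124.5% of the solvent control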;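 further: AGP1-GFP fusion strain of S. cerevisiae within a five-strain barcoded multiplex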). The note with it: 3 h, at 10 µM, stronger effect = higher value.
The nature of assay [6]: inhibitors of CD8+ T cell-vesicle binding, pilot screen, LFA-1/ICAM-1 modulator project, MLPCN validation set, flow cytometry (AID 2523;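 active means response below a set limit, under 55% cells CD8-positive and vesicle-bound, and CD8 cells' 90th-percentile brightness under 279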;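 on vesicle binding response: mean PE anti-B7-1 fluorescence of CD8+ cells relative to row control; 100% = QL9-loaded vesicles with DMSO vehicle in the same plate row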). The note with it: 2C mouse CD8+ T cells, at 7 µM, stronger effect = lower value; double positive events: measured here: CD8+/vesicle+ event percentage.
Assay [7] has as its target Integrin beta-1 (Homo sapiens) + Integrin alpha-4 (Homo sapiens) (UniProt P13612+P05556). The experiment in a line: inhibition of HUTS-21 binding to VLA-4, pilot screen, VLA-4 allosteric modulator project, U937 cells, HUTS-21 mAb, flow cytometry, validation set (AID 2674;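 active means inhibition above 50%, about 3 SD of the validation set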;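 further: antibody binding induced by the VLA-4 ligand LDV present at three times its Kd; 0% = LDV ligand with antibody and no compound and 100% = antibody without LDV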). To be noted: HUTS-21 LIBS mAb binding, at 6.7 µM, stronger effect = higher value, binding induced by LDV ligand.

Assay [8] in a line: superoxide lowering in aged yeast cells, pilot screen, validation compound set (AID 2706;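 active means superoxide response below 65% of plate, a cut near 3 SD across the whole screen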;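 further: yeast exposed to compound for one week at 30 degrees C before staining; 100% = mean of all compound wells on the same plate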). To be noted: S. cerevisiae aging, superoxide DHE fluorescence; at 10 µM; stronger effect = lower value.
Assay [9] deals with Beta-adrenergic receptor kinase 1 (Homo sapiens) (UniProt P25098). The experiment in a line: GRK2 binders displacing RNA aptamer, biochemical, validation, human GRK2, bead flow cytometry (AID 488806;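 active means aptamer binding inhibition above 30%, about 3 SD of noise from non-fluorescent compounds; inactive means inhibition at or below 30%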). The note with it: bead-bound GRK2, FAM-aptamer displacement, at 10 µM, stronger effect = higher value.
Chain of Beta-adrenergic receptor kinase 1 (Homo sapiens) (P25098 whole entry, looked up): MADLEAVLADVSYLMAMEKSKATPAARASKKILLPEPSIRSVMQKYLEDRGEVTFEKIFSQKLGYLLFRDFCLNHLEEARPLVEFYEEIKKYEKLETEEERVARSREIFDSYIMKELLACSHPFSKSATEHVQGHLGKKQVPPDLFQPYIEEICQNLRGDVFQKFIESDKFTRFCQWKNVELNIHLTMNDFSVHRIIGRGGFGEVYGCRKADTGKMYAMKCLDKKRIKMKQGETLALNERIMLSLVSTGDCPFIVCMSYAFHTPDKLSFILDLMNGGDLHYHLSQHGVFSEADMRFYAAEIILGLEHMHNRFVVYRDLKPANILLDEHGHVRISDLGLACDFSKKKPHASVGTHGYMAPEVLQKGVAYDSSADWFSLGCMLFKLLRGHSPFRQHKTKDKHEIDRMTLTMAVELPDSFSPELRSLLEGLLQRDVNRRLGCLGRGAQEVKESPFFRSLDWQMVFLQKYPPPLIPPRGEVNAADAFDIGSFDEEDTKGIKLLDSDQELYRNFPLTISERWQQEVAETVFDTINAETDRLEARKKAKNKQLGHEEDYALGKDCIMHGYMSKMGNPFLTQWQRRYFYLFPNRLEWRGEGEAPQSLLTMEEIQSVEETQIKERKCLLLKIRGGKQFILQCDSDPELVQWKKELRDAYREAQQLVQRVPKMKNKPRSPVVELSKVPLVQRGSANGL
Assay [10] deals with Beta-2 adrenergic receptor (Homo sapiens) (UniProt P07550). The experiment in a line: beta2AR agonists driving receptor internalization, pilot screen, cell-based, FAP fluorogen, flow cytometry, validation set (AID 504459;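 active means percent response above 42, roughly 3 SD of non-fluorescent test compounds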;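 further: agonist-driven loss of surface beta2AR via internalization measured by FAP dye flow cytometry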). To be noted: Am2.2-beta2AR cells, FAP surface receptor flow cytometry; at 10 µM; stronger effect = higher value.
Chain of Beta-2 adrenergic receptor (Homo sapiens) (P07550 whole entry, looked up): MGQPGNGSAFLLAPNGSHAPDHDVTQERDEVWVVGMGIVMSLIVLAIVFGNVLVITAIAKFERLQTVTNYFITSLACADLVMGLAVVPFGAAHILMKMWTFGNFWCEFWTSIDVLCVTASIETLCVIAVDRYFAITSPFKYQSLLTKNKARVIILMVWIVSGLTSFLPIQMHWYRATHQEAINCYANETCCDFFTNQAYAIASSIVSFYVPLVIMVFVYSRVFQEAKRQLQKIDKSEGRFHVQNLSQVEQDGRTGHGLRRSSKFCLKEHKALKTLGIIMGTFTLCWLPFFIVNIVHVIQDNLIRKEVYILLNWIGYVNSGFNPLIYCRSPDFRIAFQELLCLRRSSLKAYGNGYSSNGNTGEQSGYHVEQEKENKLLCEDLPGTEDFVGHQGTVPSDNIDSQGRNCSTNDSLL
The target of assay [11] is AP-2 complex subunit beta (Homo sapiens) (UniProt P63010). The assay can be described thus: inhibitors of arrestin peptide binding to AP2, pilot screen, biochemical, validation set, GST-AP2 beads, flow cytometry (AID 504541;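 active means inhibition above 54%, about 3 SD of non-fluorescent compounds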;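 further: AP2 carries R879A mutation and is captured from E. coli lysate; bead-bound FITC arrestin peptide fluorescence measuring arrestin peptide binding to AP2; 0% = DMSO wells and 100% = excess unlabeled arrestin peptide control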). To be noted: FITC arrestin peptide, at 10 µM, stronger effect = higher value, AP2 beta2 appendage fragment, R879A mutant.
Chain of AP-2 complex subunit beta (Homo sapiens) (P63010 whole entry, looked up, the tested form may be a part, one chain of several): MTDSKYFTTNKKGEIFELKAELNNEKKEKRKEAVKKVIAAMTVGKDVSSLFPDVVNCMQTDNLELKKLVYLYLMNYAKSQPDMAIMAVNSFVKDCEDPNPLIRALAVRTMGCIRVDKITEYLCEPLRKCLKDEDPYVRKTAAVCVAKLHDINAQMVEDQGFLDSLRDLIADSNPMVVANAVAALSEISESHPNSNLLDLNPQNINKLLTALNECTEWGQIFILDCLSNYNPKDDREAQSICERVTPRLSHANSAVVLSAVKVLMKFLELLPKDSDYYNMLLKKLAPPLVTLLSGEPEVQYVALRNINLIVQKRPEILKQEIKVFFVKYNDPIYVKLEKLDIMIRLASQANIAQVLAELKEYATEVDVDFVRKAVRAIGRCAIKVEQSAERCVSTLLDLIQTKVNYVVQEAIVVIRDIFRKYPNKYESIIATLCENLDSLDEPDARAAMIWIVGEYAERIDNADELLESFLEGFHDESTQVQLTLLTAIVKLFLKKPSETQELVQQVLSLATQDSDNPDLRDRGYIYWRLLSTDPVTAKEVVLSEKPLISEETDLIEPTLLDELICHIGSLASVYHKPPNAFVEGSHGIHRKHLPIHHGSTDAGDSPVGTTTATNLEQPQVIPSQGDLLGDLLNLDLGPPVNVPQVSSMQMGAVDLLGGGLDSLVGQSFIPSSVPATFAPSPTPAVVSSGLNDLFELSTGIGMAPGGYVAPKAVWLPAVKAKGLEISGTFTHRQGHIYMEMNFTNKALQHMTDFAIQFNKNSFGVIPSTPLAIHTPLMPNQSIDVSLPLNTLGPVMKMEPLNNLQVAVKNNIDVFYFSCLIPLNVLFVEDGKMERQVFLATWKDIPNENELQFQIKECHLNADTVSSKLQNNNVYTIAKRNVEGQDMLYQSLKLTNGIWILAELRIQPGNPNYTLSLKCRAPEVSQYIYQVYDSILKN
A short description of assay [12]: yeast V-ATPase proton transport modulators, S. cerevisiae, pHLuorin, HTS validation (AID 504600; in the data active means response above about 15%;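 further: plate controls were DMSO for no effect and reference compound for full effect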). The note with it: S. cerevisiae pHLuorin cytosolic pH, at 10 µM, stronger effect = higher value.
The test system of assay [13] is anti-desmoglein-3 scFv antibody binding to human DSG3. The assay can be described thus: inhibitors of anti-DSG3 scFv binding to DSG3, pilot screen, biochemical, validation compound set, bead-based, flow cytometry (AID 588368;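 active means binding below the plate cutoff, the plate median minus 3 SD, with a reading above zero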;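 further: signal is the median channel fluorescence of bead-bound GFP antibody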). The note with it: Protein G beads, DSG3-Fc, scFv-GFP binding, at 10 µM, stronger effect = lower value.
Assay [14] in a line: inhibitors of fungal efflux pumps CDR1, CDR2, MDR1, pilot screen, validation compound set, multiplex, phenotypic (AID 588506;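 active means efflux inhibition above 0.42, the validation set average plus 4 SD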;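 further: Nile Red retained in cells so higher fluorescence means more efflux inhibition; 0 = negative control wells and 1 = enniatin B 25 µM full block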). To be noted: S. cerevisiae pump-expressing triplex, Nile Red efflux flow cytometry; at 10 µM; stronger effect = higher value; the pumps come from Candida albicans.
Assay [15] addresses ATP-binding cassette sub-family B member 6 (Homo sapiens) (UniProt Q9NP58). The experiment in a line: ABCB6 transporter inhibitors, pilot screen, K562-ABCB6 cells, flow cytometry, validation set (AID 588550;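 active means inhibition above the screen-wide mean plus 3 SD, about 51%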;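 further: 0% = DMSO wells and 100% = benzethonium chloride 70 µM positive control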). The note with it: K562-ABCB6 porphyrin accumulation, 1 h, at 10 µM, stronger effect = higher value.
Assay [16] is described as follows: promoters of myeloid differentiation in arrested cells, primary screen, cell-based, GFP/MAC1 double positive, flow cytometry, validation set (AID 588685;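 active means differentiation response of at least 50%, scaled between solvent and reference control, from cells with both markers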;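 further: compound exposure lasts four days before antibody staining and flow analysis; 0% = DMSO wells and 100% = 5 µM fulvestrant positive control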). The note with it: ER-HoxA9 marrow cells, stronger effect = higher value, normalized: vehicle 0, fulvestrant 100.

Results filed as inconclusive are left out. Active and inactive are the calls of the source.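 How the source made its calls, unless noted: active means GFP signal, as percent of the solvent control, above the screen mean plus 3 SD, about 149; inconclusive means no reading because the compound's own fluorescence upset strain identification; inactive means the rest.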

The inhibition is the relative decrease from the control value, in per cent.

Chain of Integrin beta-1 (Homo sapiens) + Integrin alpha-4 (Homo sapiens) (P05556 whole entry, looked up): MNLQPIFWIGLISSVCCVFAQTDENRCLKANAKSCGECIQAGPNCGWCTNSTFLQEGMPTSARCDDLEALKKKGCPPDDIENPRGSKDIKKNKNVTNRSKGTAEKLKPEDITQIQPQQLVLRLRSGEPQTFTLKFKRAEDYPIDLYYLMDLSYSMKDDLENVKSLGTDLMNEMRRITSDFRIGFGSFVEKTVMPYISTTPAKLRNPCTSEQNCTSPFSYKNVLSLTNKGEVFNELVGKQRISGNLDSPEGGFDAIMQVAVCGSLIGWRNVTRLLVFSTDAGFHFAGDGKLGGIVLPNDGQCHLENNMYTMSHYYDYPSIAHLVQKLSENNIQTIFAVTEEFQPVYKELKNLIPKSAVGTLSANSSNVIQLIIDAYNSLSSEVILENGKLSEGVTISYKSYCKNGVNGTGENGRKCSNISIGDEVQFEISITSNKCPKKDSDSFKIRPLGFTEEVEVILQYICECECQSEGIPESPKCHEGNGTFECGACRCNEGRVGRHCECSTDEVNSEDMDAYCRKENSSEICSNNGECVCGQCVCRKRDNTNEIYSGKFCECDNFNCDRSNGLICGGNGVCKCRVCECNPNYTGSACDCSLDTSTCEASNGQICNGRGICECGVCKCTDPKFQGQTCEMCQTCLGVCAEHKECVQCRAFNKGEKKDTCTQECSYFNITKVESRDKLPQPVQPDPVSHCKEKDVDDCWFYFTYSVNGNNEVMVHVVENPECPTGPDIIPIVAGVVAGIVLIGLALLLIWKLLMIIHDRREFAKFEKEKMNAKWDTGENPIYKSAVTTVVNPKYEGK
Chain of Integrin beta-1 (Homo sapiens) + Integrin alpha-4 (Homo sapiens) (P13612 whole entry, looked up): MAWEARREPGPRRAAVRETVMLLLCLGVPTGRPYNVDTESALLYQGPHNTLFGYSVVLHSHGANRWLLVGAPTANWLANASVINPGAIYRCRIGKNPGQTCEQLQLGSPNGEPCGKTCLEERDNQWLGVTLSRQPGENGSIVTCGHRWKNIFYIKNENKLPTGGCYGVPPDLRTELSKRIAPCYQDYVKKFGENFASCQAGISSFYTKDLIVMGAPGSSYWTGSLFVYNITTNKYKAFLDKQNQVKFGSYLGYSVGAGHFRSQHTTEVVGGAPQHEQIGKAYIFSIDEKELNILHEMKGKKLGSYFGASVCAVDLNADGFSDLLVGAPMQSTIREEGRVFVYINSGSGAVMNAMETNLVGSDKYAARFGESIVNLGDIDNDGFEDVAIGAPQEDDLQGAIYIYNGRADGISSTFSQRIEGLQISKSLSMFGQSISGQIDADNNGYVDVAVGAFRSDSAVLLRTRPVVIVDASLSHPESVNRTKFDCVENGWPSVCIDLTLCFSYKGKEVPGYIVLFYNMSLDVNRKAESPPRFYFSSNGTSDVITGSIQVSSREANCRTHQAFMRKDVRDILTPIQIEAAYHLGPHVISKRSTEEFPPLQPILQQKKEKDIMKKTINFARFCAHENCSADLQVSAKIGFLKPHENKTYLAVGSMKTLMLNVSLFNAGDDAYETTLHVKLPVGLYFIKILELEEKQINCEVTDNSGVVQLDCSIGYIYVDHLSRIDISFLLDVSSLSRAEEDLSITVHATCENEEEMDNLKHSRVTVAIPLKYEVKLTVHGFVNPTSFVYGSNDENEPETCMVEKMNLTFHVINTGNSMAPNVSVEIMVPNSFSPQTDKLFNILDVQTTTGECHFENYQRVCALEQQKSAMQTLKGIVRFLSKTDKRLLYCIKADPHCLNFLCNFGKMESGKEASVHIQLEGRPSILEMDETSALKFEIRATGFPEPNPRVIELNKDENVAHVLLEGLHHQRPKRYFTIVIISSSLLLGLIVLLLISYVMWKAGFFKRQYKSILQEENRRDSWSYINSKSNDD
Chain of ATP-binding cassette sub-family B member 6 (Homo sapiens) (Q9NP58 whole entry, looked up): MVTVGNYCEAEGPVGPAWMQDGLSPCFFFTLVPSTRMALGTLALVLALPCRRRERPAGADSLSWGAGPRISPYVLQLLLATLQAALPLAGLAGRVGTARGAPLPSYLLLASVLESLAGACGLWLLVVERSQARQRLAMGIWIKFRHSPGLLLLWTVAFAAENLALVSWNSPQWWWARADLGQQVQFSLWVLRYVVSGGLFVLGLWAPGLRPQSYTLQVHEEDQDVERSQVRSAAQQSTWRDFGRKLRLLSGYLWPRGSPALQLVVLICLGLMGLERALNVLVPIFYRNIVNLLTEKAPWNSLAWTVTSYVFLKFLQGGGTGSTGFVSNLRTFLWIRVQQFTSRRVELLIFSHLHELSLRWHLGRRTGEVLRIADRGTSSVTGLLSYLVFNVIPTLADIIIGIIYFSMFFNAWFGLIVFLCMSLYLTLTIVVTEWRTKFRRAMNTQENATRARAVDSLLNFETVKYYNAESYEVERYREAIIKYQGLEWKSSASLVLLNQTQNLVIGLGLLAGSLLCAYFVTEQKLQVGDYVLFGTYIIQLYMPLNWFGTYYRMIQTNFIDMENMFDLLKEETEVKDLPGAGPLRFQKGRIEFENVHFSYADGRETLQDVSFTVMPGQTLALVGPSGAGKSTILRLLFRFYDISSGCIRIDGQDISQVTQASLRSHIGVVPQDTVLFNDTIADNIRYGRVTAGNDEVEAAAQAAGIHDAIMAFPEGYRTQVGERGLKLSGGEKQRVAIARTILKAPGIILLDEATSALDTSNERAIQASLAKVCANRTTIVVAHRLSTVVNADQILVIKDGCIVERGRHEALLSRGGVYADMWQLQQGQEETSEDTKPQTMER

On to `O=C(Nc1cccc(Oc2c(F)c(F)c(F)c(F)c2F)c1)N1C[C@@H]2C[C@@H](C1)c1cccc(=O)n1C2`, for which the percent of DMSO control GFP in assay [1] is 100% (inactive). The GFP response vs DMSO is 101% (inactive) in assay [2] and 98% (inactive) in [4]. Besides, in assay [3], the percent response of DMSO control is 101% (inactive). Also, the GFP response, % of DMSO in assay [5] was 101% (inactive). This compound also came in with a double positive events in [6] of 63.7%. Besides, the vesicle binding response in assay [6] was 215% (inactive). Moreover, the inhibition in assay [7] was 15.1% (inactive); in assay [11], -6.11% (inactive); in assay [15] it was -6% (inactive). For the same compound, the superoxide response (% of plate) in [8] is 104% (inactive). In addition, the aptamer binding inhibition in [9] is 2% (inactive). The response was -14.9% (inactive) in assay [10] and 0.72% (inactive) in [12]. Further, the binding (% of control) in assay [13] is 88% (inactive). The efflux inhibition (fraction of control) in assay [14] was -0.35 (inactive). The differentiation response in assay [16] was 7.09% (inactive).
For `CN1/C(=C\C=Nc2ccccc2)C(C)(C)c2ccccc21`, the percent of DMSO control GFP in assay [1] was 102% (inactive). Also, the GFP response vs DMSO is 102% (inactive) in [2] and 103% (inactive) in [4]. Further, in [3], the percent response of DMSO control was 98.3% (inactive). Also, the GFP response, % of DMSO in assay [5] is 113% (inactive). In assay [6], this compound returned a double positive events of 61.9%. Further, in assay [6], the vesicle binding response is 196% (inactive). Further, the superoxide response (% of plate) in [8] is 101% (inactive). In addition, the aptamer binding inhibition in assay [9] is -1% (inactive). Further, the response in assay [10] was -50.9% (inactive); in assay [12] it was 0.09% (inactive). The inhibition in assay [11] was 11.8% (inactive). Also, the binding (% of control) in [13] is 116% (inactive). Moreover, the efflux inhibition (fraction of control) in assay [14] was 0 (inactive). In addition, in [16], the differentiation response is 2.89% (inactive).
Consider `O=C(Nc1ccc(F)c([N+](=O)[O-])c1)c1ccc2c(c1)OCCO2`, for which the percent of DMSO control GFP in assay [1] is 106% (inactive). In addition, the GFP response vs DMSO was 103% (inactive) in assay [2] and 108% (inactive) in assay [4]. In assay [3], the percent response of DMSO control was 104% (inactive). Further, the GFP response, % of DMSO in assay [5] is 100% (inactive). Further, the double positive events in assay [6] was 63%. Moreover, the vesicle binding response in assay [6] is 5830% (inactive). In addition, the inhibition in [7] was -1.49% (inactive); in [11], -13.5% (inactive); in assay [15] it was 15% (inactive). Besides, in [8], the superoxide response (% of plate) was 94% (inactive). Moreover, the aptamer binding inhibition in assay [9] is 2% (inactive). Further, the response in assay [10] was 1.51% (inactive); in assay [12] it was 3.69% (inactive). Besides, in [13], the binding (% of control) is 92.4% (inactive). The efflux inhibition (fraction of control) in assay [14] is -0.01 (inactive). Moreover, the differentiation response in assay [16] was 5.13% (inactive).
As for `COc1c(O)ccc2c1CN1CCc3cc4c(cc3C1C2)OCO4` (configuration not stated), the percent of DMSO control GFP in assay [1] was 107% (inactive). Moreover, the figures for the GFP response vs DMSO in assay [2] and in assay [4] were 112% (inactive) and 130% (inactive), respectively. In addition, the percent response of DMSO control in assay [3] is 93.9% (inactive). In addition, the GFP response, % of DMSO in assay [5] was 103% (inactive). Also, the double positive events in assay [6] was found to be 61.6%. In addition, in assay [6], the vesicle binding response is 157% (inactive). In addition, the superoxide response (% of plate) in [8] was 92.6% (inactive). In addition, the aptamer binding inhibition in assay [9] was 1% (inactive). Also, the values for the response in assay [10] and in assay [12] were 24.6% (inactive) and -1.39% (inactive), respectively. Besides, the inhibition is 30.3% (inactive) in assay [11] and -25% (inactive) in assay [15]. In addition, the binding (% of control) in [13] was 99.7% (inactive). Further, the efflux inhibition (fraction of control) in assay [14] is 0.66 (active). Also, in assay [16], the differentiation response was 23.2% (inactive).
As to `CCOC(=O)C1(Cc2cccc(Cl)c2)CCCN(C2CCN(C(C)=O)CC2)C1` (configuration not stated), the percent of DMSO control GFP in assay [1] was 101% (inactive). Also, the GFP response vs DMSO in assay [2] and in assay [4] was 101% (inactive) each time. Moreover, in assay [3], the percent response of DMSO control is 102% (inactive). For the same compound, in [5], the GFP response, % of DMSO is 100% (inactive). The compound also had a double positive events in assay [6] of 60.5%. Also, the vesicle binding response in [6] is 42.6% (inactive). Besides, the inhibition in assay [7] is -7.72% (inactive); in assay [11], 34.6% (inactive); in assay [15] it was 13% (inactive). Moreover, the superoxide response (% of plate) in [8] is 106% (inactive). For the same compound, the aptamer binding inhibition in assay [9] is -3% (inactive). Also, the response in [10] is -8.31% (inactive); in assay [12], -5.5% (inactive). Moreover, the binding (% of control) in [13] was 177% (inactive). For the same compound, the efflux inhibition (fraction of control) in assay [14] was -0.1 (inactive). Also, the differentiation response in assay [16] is -0.73% (inactive).

The record behind these values is PubChem BioAssay.
